Reference: PubChem BioAssay (Tox21)
Results filed as inconclusive are left out. Active and inactive are the calls of the source. Unless noted, the call rests on the fitted dose curve; in most records, active means well fitted curve in the direction sought with a large enough effect in the repeat runs; inconclusive means weak or mixed curves; inactive means no such curve, though single readings can be large; an effect the other way counts as inactive or inconclusive.

Experiments:
[1] = molecular target: Aryl hydrocarbon receptor (Homo sapiens) (UniProt P35869); test: qHTS assay to identify small molecule that activate the aryl hydrocarbon receptor (AhR) signaling pathway (AID 743085);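 further: HG2L7.5c1 human HepG2 liver cells with stably integrated DRE-driven firefly reporter; series mostly up to about 70 µM; nearly all actives have a fitted effect of over 15% in size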
Procedure, shortened: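 AhR agonist activity is inferred from enhanced light output of a DRE-controlled firefly luciferase reporter in HepG2 cells, measured with ONE-Glo following 24 h treatment at 37C.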

[2] = qHTS assay to identify small molecule that activate the aryl hydrocarbon receptor (AhR) signaling pathway - cell viability counter screen (AID 743086);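 further: HepG2 liver cells carrying the AhR DRE luciferase reporter; series mostly up to about 70 µM; nearly all actives have a fitted effect of over 45% in size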
Procedure, shortened: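 HepG2-AhR-luc (HG2L7.5c1) cells, 4000/well, treated 24 h at 37 C with compound; viability measured as CellTiter-Fluor fluorescence after 30 min in the same wells as the luciferase read.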

[3] = molecular target: Peroxisome proliferator-activated receptor gamma (Homo sapiens) (UniProt P37231); test: qHTS assay to identify small molecule agonists of the peroxisome proliferator-activated receptor gamma (PPARg) signaling pathway (AID 743094; active means well fitted activation curve with a large enough effect in the signal ratio in the repeat runs, not every such curve was filed as active; the % refers to the signal ratio)
Procedure, shortened: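 Agonism was assessed in a beta-lactamase reporter system, HEK293H cells with a stably integrated UAS-bla construct under PPARg control; the 17 h treatment at 37C preceded a 1 h room-temperature FRET substrate read.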

[4] = molecular target: Peroxisome proliferator-activated receptor gamma (Homo sapiens) (UniProt P37231); test: qHTS assay to identify small molecule antagonists of the peroxisome proliferator-activated receptor gamma (PPARg) signaling pathway (AID 743191; calls by dose curve; further: series mostly up to about 63 µM; nearly all actives have a fitted effect of over 30% in size)
Procedure, shortened: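 GeneBLAzer PPARg UAS-bla HEK293H cells, 5 h post-plating, exposed to compounds 17 h at 37C. LiveBLAzer B/G FRET substrate added for 1 h at room temperature; beta-lactamase reporter read by fluorescence intensity.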

[5] = qHTS assay to identify small molecule antagonists of the peroxisome proliferator-activated receptor gamma (PPARg) signaling pathway - cell viability counter screen (AID 743194); further: nearly all actives have a fitted effect of over 55% in size
Procedure, shortened: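 Cytotoxicity counter screen in PPARg-bla HEK293H cells, same wells as reporter assay. Compounds plus 50 nM rosiglitazone (final) for 17 h at 37 C, then viability read by CellTiter-Glo luminescence.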

[6] = qHTS assay for small molecule agonists of the antioxidant response element (ARE) signaling pathway (AID 743202; active means well fitted activation curve with a large enough effect in the signal ratio in the repeat runs, not every such curve was filed as active; the % refers to the signal ratio)
Procedure, shortened: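 HepG2 ARE-bla reporter line, 2,000 cells/well; 5 h preincubation 37 C/5% CO2; compound (DMSO) 16 h 37 C; B/G FRET substrate 2 h RT; fluorescence intensity.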

[7] = qHTS assay for small molecule agonists of the antioxidant response element (ARE) signaling pathway - cell viability counter screen (AID 743203; calls by dose curve; further: nearly all actives have a fitted effect of over 55% in size)
Procedure, shortened: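 ATP content via CellTiter-Glo luminescence served as the viability measure. Cells: ARE-bla HepG2, 2,000 per well. Exposure: 16 hrs, 37C/5% CO2.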

[8] = qHTS assay for small molecule activators of the heat shock response signaling pathway - cell viability counter screen (AID 743209); further: nearly all actives have a fitted effect of over 50% in size
Procedure, shortened: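 Compounds dissolved in DMSO were added to overnight-plated HSE-bla HeLa cells and left 5 h at 37 C. Cell viability was quantified by luminescence using CellTiter-Glo.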

[9] = qHTS assay for small molecule activators of the heat shock response signaling pathway (AID 743210; active means well fitted activation curve with a large enough effect in the signal ratio in the repeat runs, with a control signal flat, not every such curve was filed as active; the % refers to the signal ratio;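 further: HeLa cells with beta-lactamase reporter driven by heat shock elements; series mostly up to about 63 µM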)
Procedure, shortened: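 Beta-lactamase reporter read-out: FRET substrate fluorescence after 2.5 h at RT, following 5 h compound treatment at 37 C of HeLa cells carrying HSE-driven bla reporter; quantitative HTS format.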

[10] = qHTS assay to identify small molecule agonists of the peroxisome proliferator-activated receptor delta (PPARd) signaling pathway - cell viability counter screen (AID 743211); further: nearly all actives have a fitted effect of over 55% in size; further: potency means the concentration at half of the fitted maximal effect
Procedure, shortened: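 qHTS cell viability: PPARd-bla HEK293H; 17 h cpd, 37C; CellTiter-Glo, luminescence at 30 min RT.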

[11] = qHTS assay to identify small molecule antagonists of the peroxisome proliferator-activated receptor delta (PPARd) signaling pathway - cell viability counter screen (AID 743213); further: nearly all actives have a fitted effect of over 50% in size
Procedure, shortened: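 PPARd-bla HEK293H cells (3000/well) got compound plus 300 nM L165041 agonist for 17 h at 37 C. Viability in the same wells came from CellTiter-Glo luminescence after 30 min at room temperature.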

[12] = qHTS assay to identify small molecule agonists of the farnesoid-X-receptor (FXR) signaling pathway - cell viability counter screen (AID 743218); further: nearly all actives have a fitted effect of over 45% in size
Procedure, shortened: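 Quantitative HTS counter screen measuring ATP-based viability via CellTiter-Glo luminescence in HEK 293T cells carrying a UAS-driven beta-lactamase reporter, after 16 h compound exposure at 37 C.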

[13] = qHTS assay to identify small molecule antagonists of the farnesoid-X-receptor (FXR) signaling pathway - cell viability counter screen (AID 743221; active means well fitted cell-killing curve with a large enough effect in the repeat runs, not every such curve was filed as active; further: nearly all actives have a fitted effect of over 50% in size)
Procedure, shortened: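 After a 5 h settling period, FXR-bla HEK 293T cells receive compound and chenodeoxycholic acid (50 uM final) and incubate 16 h at 37 C; CellTiter-Glo luminescence, read after 30 min at room temperature, reports cell viability.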

[14] = molecular target: Vitamin D3 receptor (Homo sapiens) (UniProt P11473); test: qHTS assay to identify small molecule agonists of the vitamin D receptor (VDR) signaling pathway (AID 743222; calls by dose curve)
Procedure, shortened: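 Tox21 cell reporter format: VDR-bla line, 16 h compound exposure in 5% CO2 at 37C, then fluorescence intensity after 2 h with LiveBLAzer B/G FRET substrate.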

[15] = qHTS assay to identify small molecule agonists of the vitamin D receptor (VDR) signaling pathway - cell viability counter screen (AID 743224); further: series mostly up to about 63 µM; nearly all actives have a fitted effect of over 50% in size
Procedure, shortened: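 CellTiter-Glo viability readout on VDR-bla cells, measured after 16 h of compound treatment at 37C in the same wells.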

[16] = molecular target: Peroxisome proliferator-activated receptor delta (Homo sapiens) (UniProt Q03181); test: qHTS assay to identify small molecule agonists of the peroxisome proliferator-activated receptor delta (PPARd) signaling pathway (AID 743212; calls by dose curve)
Procedure, shortened: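 Read-out: beta-lactamase FRET fluorescence after 2 h room-temperature incubation with LiveBLAzer B/G substrate. Cells were HEK293H carrying a UAS-bla reporter for PPARd, treated at 37 C with DMSO-dissolved compounds.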

[17] = molecular target: Peroxisome proliferator-activated receptor delta (Homo sapiens) (UniProt Q03181); test: qHTS assay to identify small molecule antagonists of the peroxisome proliferator-activated receptor delta (PPARd) signaling pathway (AID 743215; active means well fitted inhibition curve with a large enough effect in the signal ratio in the repeat runs, not every such curve was filed as active; the % refers to the signal ratio;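 further: cells stimulated with agonist L165041 at 300 nM final during compound exposure; series mostly up to about 62 µM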)
Procedure, shortened: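 Here, a reporter line (HEK293H, beta-lactamase under a UAS) measures PPARd signaling. Compounds are tested against agonist L165041 at 300 nM final concentration over 17 h at 37 C, with fluorescence read after substrate.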

[18] = molecular target: Vitamin D3 receptor (Homo sapiens) (UniProt P11473); test: qHTS assay to identify small molecule antagonists of the vitamin D receptor (VDR) signaling pathway (AID 743223; active means well fitted inhibition curve with a large enough effect in the signal ratio in the repeat runs, not every such curve was filed as active; the % refers to the signal ratio)
Procedure, shortened: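 Reporter line VDR-bla; stimulus 1alpha,25-(OH)2 vitamin D3, 3 nM final; compound co-addition, 16 h 37C/5% CO2; LiveBLAzer B/G substrate 2 h RT; fluorescence intensity.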

[19] = molecular target: Bile acid receptor (Homo sapiens) (UniProt Q96RI1); test: qHTS assay to identify small molecule antagonists of the farnesoid-X-receptor (FXR) signaling pathway (AID 743217; active means well fitted inhibition curve with a large enough effect in the signal ratio in the repeat runs, not every such curve was filed as active; the % refers to the signal ratio)
Procedure, shortened: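 Test compounds are pin-transferred onto FXR-bla HEK 293T cells, then chenodeoxycholic acid is added at 50 uM final. After 16 h at 37 °C, LiveBLAzer B/G substrate is applied for 2 h at room temperature and fluorescence read.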

[20] = molecular target: Bile acid receptor (Homo sapiens) (UniProt Q96RI1); test: qHTS assay to identify small molecule agonists of the farnesoid-X-receptor (FXR) signaling pathway (AID 743220; active means well fitted activation curve with a large enough effect in the signal ratio in the repeat runs, not every such curve was filed as active; the % refers to the signal ratio)
Procedure, shortened: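 FXR-UAS-bla HEK 293T cells carrying a UAS-driven beta-lactamase reporter were plated for 5 h at 37C/5% CO2, then exposed to DMSO-dissolved Tox21 10K compounds for 16 h at 37C. A LiveBLAzer B/G FRET substrate was loaded for 2 h at room temperature before fluorescence reading.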
On the % scale 0 is the no-effect control and ±100 the full control effect.

Sequence of Vitamin D3 receptor (Homo sapiens) (P11473 whole entry, looked up): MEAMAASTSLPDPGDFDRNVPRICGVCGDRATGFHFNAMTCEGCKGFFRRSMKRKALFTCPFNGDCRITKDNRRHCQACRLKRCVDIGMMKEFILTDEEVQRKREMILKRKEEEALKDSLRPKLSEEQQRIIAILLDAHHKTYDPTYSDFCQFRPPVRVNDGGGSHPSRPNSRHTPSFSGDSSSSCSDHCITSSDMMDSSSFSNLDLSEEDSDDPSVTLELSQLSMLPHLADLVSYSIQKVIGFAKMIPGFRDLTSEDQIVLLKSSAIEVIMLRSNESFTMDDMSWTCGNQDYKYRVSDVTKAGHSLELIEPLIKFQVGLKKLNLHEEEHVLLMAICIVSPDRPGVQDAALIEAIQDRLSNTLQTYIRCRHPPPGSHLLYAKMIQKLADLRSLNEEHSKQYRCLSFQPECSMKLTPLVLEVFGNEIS
Sequence of Peroxisome proliferator-activated receptor delta (Homo sapiens) (Q03181 whole entry, looked up): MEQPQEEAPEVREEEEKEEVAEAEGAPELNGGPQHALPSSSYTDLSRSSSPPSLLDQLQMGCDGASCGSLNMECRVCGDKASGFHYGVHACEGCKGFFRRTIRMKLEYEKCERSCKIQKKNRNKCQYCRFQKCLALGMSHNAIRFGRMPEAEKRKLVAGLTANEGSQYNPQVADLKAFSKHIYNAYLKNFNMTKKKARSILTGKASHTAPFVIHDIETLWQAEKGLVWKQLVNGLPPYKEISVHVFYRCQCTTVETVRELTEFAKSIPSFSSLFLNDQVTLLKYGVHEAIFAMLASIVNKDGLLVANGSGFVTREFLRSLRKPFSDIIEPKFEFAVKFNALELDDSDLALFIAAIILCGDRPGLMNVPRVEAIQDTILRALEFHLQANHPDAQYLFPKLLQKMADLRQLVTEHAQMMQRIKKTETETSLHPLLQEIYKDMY
Sequence of Aryl hydrocarbon receptor (Homo sapiens) (P35869 whole entry, looked up): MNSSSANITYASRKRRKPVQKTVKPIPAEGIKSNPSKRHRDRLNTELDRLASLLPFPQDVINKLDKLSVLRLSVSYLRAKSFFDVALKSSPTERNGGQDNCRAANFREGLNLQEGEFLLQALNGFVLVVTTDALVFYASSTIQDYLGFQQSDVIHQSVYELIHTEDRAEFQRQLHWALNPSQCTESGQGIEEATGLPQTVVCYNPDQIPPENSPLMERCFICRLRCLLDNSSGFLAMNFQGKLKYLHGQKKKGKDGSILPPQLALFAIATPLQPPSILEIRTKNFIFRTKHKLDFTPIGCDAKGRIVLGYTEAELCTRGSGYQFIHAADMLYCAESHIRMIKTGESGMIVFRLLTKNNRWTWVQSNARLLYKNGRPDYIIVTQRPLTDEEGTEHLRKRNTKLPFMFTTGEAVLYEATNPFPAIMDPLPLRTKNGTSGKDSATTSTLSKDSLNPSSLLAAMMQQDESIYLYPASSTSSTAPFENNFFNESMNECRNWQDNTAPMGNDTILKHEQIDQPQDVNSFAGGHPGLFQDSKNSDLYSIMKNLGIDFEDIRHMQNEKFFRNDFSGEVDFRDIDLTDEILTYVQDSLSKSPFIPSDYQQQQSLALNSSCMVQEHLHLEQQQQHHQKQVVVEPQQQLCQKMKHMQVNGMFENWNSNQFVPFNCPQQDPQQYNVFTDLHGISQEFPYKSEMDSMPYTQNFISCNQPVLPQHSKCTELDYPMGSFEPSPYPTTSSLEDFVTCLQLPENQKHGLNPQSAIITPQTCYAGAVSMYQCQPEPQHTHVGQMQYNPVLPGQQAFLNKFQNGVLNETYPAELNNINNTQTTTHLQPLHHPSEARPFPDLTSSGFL
Sequence of Peroxisome proliferator-activated receptor gamma (Homo sapiens) (P37231 whole entry, looked up): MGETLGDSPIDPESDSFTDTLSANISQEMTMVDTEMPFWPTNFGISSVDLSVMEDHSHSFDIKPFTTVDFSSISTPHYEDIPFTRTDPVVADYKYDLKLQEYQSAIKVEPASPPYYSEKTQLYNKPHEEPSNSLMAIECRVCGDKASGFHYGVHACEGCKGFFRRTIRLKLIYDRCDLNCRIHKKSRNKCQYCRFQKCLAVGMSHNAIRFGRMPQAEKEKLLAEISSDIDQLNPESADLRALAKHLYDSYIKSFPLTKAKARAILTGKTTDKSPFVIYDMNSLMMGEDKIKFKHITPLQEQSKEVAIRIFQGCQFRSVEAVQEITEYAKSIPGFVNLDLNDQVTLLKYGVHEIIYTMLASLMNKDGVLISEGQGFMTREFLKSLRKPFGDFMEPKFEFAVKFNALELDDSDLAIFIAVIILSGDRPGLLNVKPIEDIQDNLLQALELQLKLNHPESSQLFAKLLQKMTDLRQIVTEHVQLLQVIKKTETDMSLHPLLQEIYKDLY
Sequence of Bile acid receptor (Homo sapiens) (Q96RI1 whole entry, looked up): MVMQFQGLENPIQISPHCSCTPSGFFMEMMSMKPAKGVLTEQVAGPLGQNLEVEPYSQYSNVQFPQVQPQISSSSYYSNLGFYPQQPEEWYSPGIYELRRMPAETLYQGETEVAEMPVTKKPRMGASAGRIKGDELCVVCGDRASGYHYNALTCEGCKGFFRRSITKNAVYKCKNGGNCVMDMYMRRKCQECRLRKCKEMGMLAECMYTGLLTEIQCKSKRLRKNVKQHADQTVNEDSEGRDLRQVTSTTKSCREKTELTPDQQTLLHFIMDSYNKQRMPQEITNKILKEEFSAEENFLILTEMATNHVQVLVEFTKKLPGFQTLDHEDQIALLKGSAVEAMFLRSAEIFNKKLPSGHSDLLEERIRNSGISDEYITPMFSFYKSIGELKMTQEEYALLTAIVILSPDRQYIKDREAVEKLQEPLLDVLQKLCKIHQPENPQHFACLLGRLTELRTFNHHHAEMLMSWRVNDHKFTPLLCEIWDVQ

CC(=O)NO
inactive: Potency [1] | Potency [2] | Potency [3] | Potency [4] | Potency [5] | Potency [6] | Potency [7] | Potency [8] | Potency [9] | Potency [10] | Potency [11] | Potency [12] | Potency [13] | Potency [14] | Potency [15]

NC(N)=NCCC[C@H](N)C(=O)O
inactive: Potency [1] | Potency [2] | Potency [3] | ratio activity, negative = inhibition [4] 0.163% [at 5.95 µM] | activity change, negative = cytotoxicity [5] 5.54% [at 5.95 µM] | activation [6] 0.601% [at 8.36 µM] | viability change, negative = cytotoxic [7] 9.06% [at 8.36 µM] | activity change, negative = cytotoxicity [8] 4.58% [at 5.95 µM] | activity change, negative = cytotoxicity [10] 1.87% [at 5.95 µM] | activation [16] 0.522% [at 5.95 µM] | ratio activity, negative = inhibition [17] -1.1% [at 6.26 µM] | viability change, negative = cytotoxic [12] -2.05% [at 5.95 µM] | activity change, negative = cytotoxicity [13] -8.21% [at 5.95 µM] | activation [14] 9.36% [at 6.01 µM] | activity change, negative = inhibition [18] 2.1% [at 6.95 µM] | activity change, negative = cytotoxicity [15] -0.114% [at 5.95 µM]

COc1cc(Cl)ccc1Oc1ccc(Cl)cc1Cl
inactive: Potency [1] | Potency [2] | Potency [3] | Potency [5] | Potency [6] | Potency [7] | Potency [8] | Potency [9] | Potency [16] | Potency [11] | Potency [17] | Potency [19] | Potency [12] | Potency [20] | Potency [13] | Potency [14] | outcome [18]
active: Potency [10] 47.6 µM

NCCCN1CCOCC1
inactive: Potency [1] | Potency [2] | Potency [3] | Potency [4] | Potency [5] | Potency [7] | Potency [8] | Potency [9] | Potency [10] | Potency [16] | Potency [11] | Potency [17] | Potency [19] | Potency [20] | Potency [13] | Potency [15]

O=C(Cl)c1cc(C(=O)Cl)cc(C(=O)Cl)c1
inactive: Potency [1] | Potency [2] | Potency [3] | Potency [4] | Potency [5] | Potency [8] | Potency [10] | Potency [16] | Potency [11] | Potency [17] | Potency [19] | Potency [12] | Potency [20] | Potency [13] | Potency [15]

c1ccc(CNCCNCc2ccccc2)cc1
inactive: Potency [1] | Potency [2] | Potency [3] | Potency [5] | Potency [6] | Potency [7] | Potency [8] | Potency [9] | Potency [10] | Potency [16] | Potency [11] | Potency [17] | Potency [12] | Potency [13] | Potency [15]

CCCCCCCCCCCC(=O)OC[C@@H](O)[C@H]1OC[C@H](OCCO)[C@H]1OCCO
inactive: Potency [1] | Potency [2] | Potency [3] | Potency [4] | Potency [5] | Potency [7] | Potency [8] | Potency [16] | Potency [13] | Potency [14]

O=[N+]([O-])c1cccc(S(=O)(=O)O)c1
inactive: Potency [1] | Potency [2] | Potency [3] | Potency [4] | Potency [5] | Potency [7] | Potency [8] | Potency [10] | Potency [16] | Potency [11] | Potency [17] | Potency [13] | Potency [14] | Potency [15]

OC[C@H]1O[C@@H](OCCc2ccc(O)cc2)[C@H](O)[C@@H](O)[C@@H]1O
inactive: Potency [1] | Potency [2] | Potency [3] | Potency [4] | Potency [5] | Potency [7] | Potency [8] | Potency [10] | Potency [16] | Potency [11] | Potency [17] | Potency [19] | Potency [20] | Potency [13] | Potency [14] | Potency [15]
